Structures are written as SMILES. Values joined by “and” are separate entries in the source; they are usually repeats but may differ in a detail not shown here. Equal values may be shown once. Compounds without any hit were thinned out: in the full panel of roughly 83,000, 20% have a hit.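 How to read the values: 0–100, growth inhibition (40 = 60% inhibited); 0, no net growth; -100 to 0, cell death (-40 = 40% of starting cells died; -100 = all dead).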 A number with no mark means an inactive call. Active and inactive are the calls of the source. The calls were made as follows: active = growth percent below 10; inactive = the rest.

Among the data in PubChem BioAssay (NCI) are growth values, retold here.

This experiment has as its system MDA-MB-468 breast. The experiment in a line: NCI-60 one-dose screen, 48 h (100 = growth as untreated, 0 = no growth, -100 = all killed). The settings on record: 10 µM unless noted.
Take `CC1=CC[C@@H]2C(C)(C)C(=O)CC[C@@]2(C)[C@@H]1COc1ccc2ccc(=O)oc2c1`: the growth is 43.1%. Next, `CCn1c(SCc2ccc(C)cc2)nnc1-c1nn(-c2ccc(Cl)cc2Cl)c(-c2ccc(Cl)cc2)c1C`: 6.59% (active); `Cc1cc(-c2ccccc2)on1`: 109%; `C[C@@H]1C(=O)[C@@H]2C[C@@H](O)[C@@H](O)C[C@]2(C)[C@H]2CC[C@@]3(C)C(=C12)CC[C@@H]3[C@@](C)(O)[C@H](O)CCC(C)(C)O`: 103%. Regarding `O=C(CBr)CN1C(=O)c2ccccc2C1=O`, the growth was 103%.

As to `O=C(Nc1ccc(Cl)c(Cl)c1)OCn1ncc2ccc([N+](=O)[O-])cc21`, the growth was 87%.

With `CSCC[C@@H]1C(=O)N(C)[C@H](C(C)(C)C)N1C(=O)c1ccccc1`, the growth is 105%.

In the case of `O=S(=O)(NCCNc1nccc(-c2c(-c3cccc(F)c3)nc3occn23)n1)c1ccc(C(F)(F)F)cc1`, the growth is 74.7%. Next, `COc1ccc(C2c3[nH]c4ccc(Cl)cc4c3CCN2c2oc(CO)nc2C#N)cc1` (stereo not given): 25.2%.

For `CC(C)(C)OC(=O)CC1(O)CCCCC1`, the growth was 94.5%. Next, `C[C@]12C[C@H]1CC[C@]1(C)[C@@H]2CC[C@@]23C[C@H](CC[C@H]21)[C@@](O)(CO)C3`: 82.3%; `CCOC(=O)c1cnc2c(-c3ccc(Cl)c(Cl)c3)cnn2c1`: 85.4%. For `C=C1C(=O)O[C@H]2[C@H]1CC/C(COC(=O)c1cccnc1N)=C\CC[C@@]1(C)O[C@@H]21` the value was 14.8%; for `CC(=O)N(N=Nc1ccccc1)c1cccc2ccccc12`, 84.7%.

For `CC(C)[C@H]1COC(=O)N1[C@@H]1C(=O)N([C@@H](CCC(=O)N2CCN(C3CCCC3)CC2)C(=O)N[C@@H]2CCCc3ccccc32)[C@@H]1/C=C/c1cccc(Br)c1`, the growth was -21.6% (active). Next, `CC[C@H](CO)Nc1nc(NCc2ccccc2)c2ncn(C(C)C)c2n1`: 85%; `COc1cc2ncnc(Nc3ccc(S(=O)(=O)Nc4nccs4)cc3)c2cc1OCCCN1CCCC1`: 99.2%; `O=C(Nc1ccc(-n2cc(-c3ccncc3)c(-c3ccc(Cl)c(O)c3)n2)cc1)c1ccc(Cl)c(C(F)(F)F)c1`: -12% (active). Next, `CC1(C)CC[C@]2(C(N)=O)CC[C@]3(C)C(=CC[C@@H]4[C@@]5(C)C/C(=C/c6ccncc6)C(=O)C(C)(C)[C@@H]5CC[C@]43C)[C@@H]2C1`: -25.2% [100 µM] (active); `CCn1c(Cc2ccccc2Nc2c(Cl)cccc2Cl)nnc1SCC(=O)Nc1cccc(OC)c1`: 75%. For `CCCC(F)C(=O)O` (stereo not given) the value was 108%; for `Nc1nc2ncc(CCNc3ccc(C(=O)NC(CCC(=O)O)C(=O)O)cc3)nc2c(=O)[nH]1` (stereo not given), 96.7%. For the compound `COc1ccc(-c2nn(-c3cccc(Cl)c3)cc2-c2c(C#N)c(N)n(N)c(=O)c2C#N)cc1`, the growth was 56.1%.

With `CCN1C(=O)N(CC)C2C1NN=c1s/c(=C\c3cc4ccccc4[nH]3)c(=O)n12` (stereo not given), the growth is -9.55% (active). Next, `COc1ccc(C(CC(=O)c2ccc3c(c2)OCO3)C(=O)O)cc1OC` (stereo not given): 114% and 103%; `O=C(CSc1nc(-c2ccccc2)cn1-c1ccc(Cl)cc1)c1ccc([N+](=O)[O-])cc1`: 72.5%; `CC(=O)ON1CCCC(P(=O)(OCCSC(=O)C(C)(C)C)OCCSC(=O)C(C)(C)C)C1=O` (stereo not given): 32%. For `O=C(Nc1ccc(Br)cc1)Nc1cccc(Br)c1` the value was 27.2%; for `CCOc1ccc(-c2nc3ccc(-c4nc5ccc(N6CCN(C)CC6)cc5[nH]4)cc3[nH]2)cc1OCC`, -44.5% (active); for `CC(=O)c1cccc(N(C)S(=O)(=O)c2ccc(C)cc2)c1`, 111%.

`CS(=O)(=O)Nc1cc(-c2ccc3ncc(C#N)c(NCc4cccc(F)c4)c3c2)cnc1Cl`: the growth was -37.9% (active). For `CC(=O)N1N=C(c2ccc(C(F)(F)F)c(F)c2)CC1c1[nH]c(C)c(C(=O)NCC(F)(F)F)c1C` (stereo not given) the value was 78.5%; for `CCn1c(CN2CCN(Cc3ccccc3)CC2)nc2cc(NC(=O)c3cccs3)ccc21`, -86.6% (active); for `CC(=O)c1c(C)c2cnc(Nc3ccc(N4CCNCC4)cn3)nc2n(C2CCCC2)c1=O`, 26.9%. For `COc1ccc(/C=C2\COc3ccc(-c4ccccc4)cc3C2=O)cc1O` the value was 14.6%.

In the case of `O=[N+]([O-])c1cccc2cc(S(=O)(=O)O)ccc12`, the growth was 112%. Next, `O=C(Nc1ccccc1O)c1ccc(CNC(=O)c2sccc2Nc2ccnc(C(F)(F)F)c2)cc1`: 14.8%; `NS(=O)(=O)c1ccc(CCn2c(SCC(=O)N/N=C/c3cc4ccccc4[nH]3)nc3ccccc3c2=O)cc1`: 60.2%; `O=C(CCl)N1c2ccccc2Sc2c1ccc1ccccc21`: 26.4%. For `OCCOSCCO` the value was 98.2%.
